What all share (test): DAPPL (digital affinity profiling via proximity ligation, sequencing); 10 mM Tris-HCl pH 7.5, 50 mM NaCl, 1 mM DTT, 4% glycerol, room temperature, 30 min; GST-TFs on glutathione beads, 16-mer random dsDNA library, 0.1% formaldehyde crosslink after washing; high values mean tight binding
One assay deals with T1, FLI1 (Homo sapiens, UniProt Q01543 1-452).
T1 sequence: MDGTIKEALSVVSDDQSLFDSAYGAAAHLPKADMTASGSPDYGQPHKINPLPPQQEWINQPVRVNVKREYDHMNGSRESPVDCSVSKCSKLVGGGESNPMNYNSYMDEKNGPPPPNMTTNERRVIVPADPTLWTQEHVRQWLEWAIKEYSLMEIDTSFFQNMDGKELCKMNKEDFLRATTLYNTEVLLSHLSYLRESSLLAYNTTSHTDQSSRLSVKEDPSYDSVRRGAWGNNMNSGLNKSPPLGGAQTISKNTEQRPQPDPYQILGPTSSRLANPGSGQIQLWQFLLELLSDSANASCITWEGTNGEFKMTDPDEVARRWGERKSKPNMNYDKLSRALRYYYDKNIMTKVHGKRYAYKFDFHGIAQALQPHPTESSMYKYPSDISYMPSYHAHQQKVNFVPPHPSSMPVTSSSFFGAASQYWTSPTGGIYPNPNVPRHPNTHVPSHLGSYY
As to conditions: protein: recombinant; tags: N-terminal GST; dsDNA, one strand shown. The method, boiled down:
(§1)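 The binding signal reported is, for every hexamer, its read frequency for a factor over its read frequency for the tag-only sample. Reads came from pools of yeast-expressed, GST-fused human transcription factors on glutathione beads, barcoded with DNA and mixed with that sample, which were incubated with 200 nmole of a random double-stranded 16-mer DNA library in Tris/NaCl/DTT/glycerol buffer at room temperature for 30 min. After washing, the pools were crosslinked with 0.1% formaldehyde, proximity-ligated with BsaI/T4 ligase for 1 h at 37 °C, PCR-amplified and sequenced on an Illumina NextSeq500.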

The next assay has as its target T2, ELK1 (Homo sapiens, UniProt P19419 1-428).
T2 sequence: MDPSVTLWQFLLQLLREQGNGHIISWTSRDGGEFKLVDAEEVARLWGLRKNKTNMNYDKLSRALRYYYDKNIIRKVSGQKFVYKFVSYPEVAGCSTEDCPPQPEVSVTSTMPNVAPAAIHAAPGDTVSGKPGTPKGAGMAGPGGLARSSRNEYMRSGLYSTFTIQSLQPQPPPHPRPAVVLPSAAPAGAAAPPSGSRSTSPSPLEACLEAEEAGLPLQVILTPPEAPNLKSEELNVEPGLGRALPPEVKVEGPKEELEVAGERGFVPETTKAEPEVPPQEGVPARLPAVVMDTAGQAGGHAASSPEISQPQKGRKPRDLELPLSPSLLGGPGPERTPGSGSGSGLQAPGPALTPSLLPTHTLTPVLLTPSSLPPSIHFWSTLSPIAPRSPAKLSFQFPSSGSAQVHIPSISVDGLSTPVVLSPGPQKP
To be noted: protein: recombinant; tags: N-terminal GST; dsDNA, one strand shown. The gist of the method: as §1

Another assay has as its target T3, GABPA (Homo sapiens, UniProt Q06546 1-454).
T3 sequence: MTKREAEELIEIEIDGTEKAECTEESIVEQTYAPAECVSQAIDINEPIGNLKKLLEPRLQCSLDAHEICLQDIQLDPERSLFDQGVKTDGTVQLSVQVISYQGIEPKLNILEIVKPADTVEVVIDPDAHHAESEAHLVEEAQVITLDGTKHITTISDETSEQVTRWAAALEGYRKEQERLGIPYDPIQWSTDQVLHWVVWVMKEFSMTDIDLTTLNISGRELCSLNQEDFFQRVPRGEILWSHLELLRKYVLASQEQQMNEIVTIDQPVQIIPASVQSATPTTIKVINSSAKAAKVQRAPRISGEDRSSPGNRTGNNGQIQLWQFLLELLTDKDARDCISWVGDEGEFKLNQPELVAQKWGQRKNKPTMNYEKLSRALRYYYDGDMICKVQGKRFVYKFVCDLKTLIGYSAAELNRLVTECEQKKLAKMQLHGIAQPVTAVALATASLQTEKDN
As to conditions: protein: recombinant; tags: N-terminal GST; dsDNA, one strand shown. The method, boiled down: as §1

The next assay deals with T4, ERG (Homo sapiens, UniProt P11308 1-479).
T4 sequence: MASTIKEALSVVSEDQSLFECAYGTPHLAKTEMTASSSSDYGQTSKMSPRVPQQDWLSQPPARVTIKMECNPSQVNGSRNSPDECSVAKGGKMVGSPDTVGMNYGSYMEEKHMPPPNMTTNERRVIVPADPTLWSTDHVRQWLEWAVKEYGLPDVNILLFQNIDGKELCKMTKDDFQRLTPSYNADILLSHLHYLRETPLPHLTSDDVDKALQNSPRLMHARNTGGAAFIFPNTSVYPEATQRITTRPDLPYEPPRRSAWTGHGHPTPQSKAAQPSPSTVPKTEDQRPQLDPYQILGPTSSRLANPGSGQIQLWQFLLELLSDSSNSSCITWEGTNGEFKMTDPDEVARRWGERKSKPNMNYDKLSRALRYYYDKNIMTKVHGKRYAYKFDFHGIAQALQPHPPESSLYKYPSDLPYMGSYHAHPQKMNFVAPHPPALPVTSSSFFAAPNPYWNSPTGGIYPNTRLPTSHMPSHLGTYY
As to conditions: protein: recombinant; tags: N-terminal GST; dsDNA, one strand shown. The gist of the method: as §1

A further assay addresses ELF1 (Homo sapiens, UniProt P32519 1-619). As to conditions: protein: recombinant; tags: N-terminal GST; dsDNA, one strand shown. The gist of the method:
as §1

The next assay has as its target T5, EHF (Homo sapiens, UniProt Q9NZC4 1-300).
T5 sequence: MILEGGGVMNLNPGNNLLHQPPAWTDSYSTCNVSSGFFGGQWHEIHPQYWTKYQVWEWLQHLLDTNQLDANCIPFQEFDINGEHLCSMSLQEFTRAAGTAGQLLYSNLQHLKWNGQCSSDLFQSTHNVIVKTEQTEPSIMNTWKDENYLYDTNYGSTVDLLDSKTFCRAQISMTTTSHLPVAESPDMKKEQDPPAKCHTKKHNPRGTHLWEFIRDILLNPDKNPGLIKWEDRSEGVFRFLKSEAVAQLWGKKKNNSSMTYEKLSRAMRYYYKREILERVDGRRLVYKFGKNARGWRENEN
To be noted: protein: recombinant; tags: N-terminal GST; dsDNA, one strand shown. The gist of the method:
as §1

A further assay addresses SPI1 (Homo sapiens, UniProt P17947 1-270). As to conditions: protein: recombinant; tags: N-terminal GST; dsDNA, one strand shown. The gist of the method: as §1
In the next assay the target is SPIB (Homo sapiens, UniProt Q01892 1-262). To be noted: protein: recombinant; tags: N-terminal GST; dsDNA, one strand shown. The method, boiled down: as §1
SPIB, sequence (Q01892 whole entry): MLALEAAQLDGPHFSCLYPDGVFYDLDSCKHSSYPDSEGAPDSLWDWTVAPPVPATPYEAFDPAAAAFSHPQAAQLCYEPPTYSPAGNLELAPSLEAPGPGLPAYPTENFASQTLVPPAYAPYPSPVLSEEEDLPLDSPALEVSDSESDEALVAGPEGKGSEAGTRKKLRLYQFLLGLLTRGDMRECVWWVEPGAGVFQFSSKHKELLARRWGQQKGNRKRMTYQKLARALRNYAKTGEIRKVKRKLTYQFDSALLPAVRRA
For another assay, the target named is T6, ELK3 (Homo sapiens, UniProt P41970 1-407).
T6 sequence: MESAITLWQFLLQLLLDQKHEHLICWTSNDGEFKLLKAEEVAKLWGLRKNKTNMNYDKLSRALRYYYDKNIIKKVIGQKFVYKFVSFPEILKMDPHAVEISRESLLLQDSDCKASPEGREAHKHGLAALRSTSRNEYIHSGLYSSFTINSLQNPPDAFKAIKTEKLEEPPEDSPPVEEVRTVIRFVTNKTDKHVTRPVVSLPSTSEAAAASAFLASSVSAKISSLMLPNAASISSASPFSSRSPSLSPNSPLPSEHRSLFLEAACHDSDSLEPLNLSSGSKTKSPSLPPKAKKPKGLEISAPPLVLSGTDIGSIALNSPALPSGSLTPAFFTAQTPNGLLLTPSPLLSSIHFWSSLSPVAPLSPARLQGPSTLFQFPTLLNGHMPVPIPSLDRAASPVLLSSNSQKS
As to conditions: protein: recombinant; tags: N-terminal GST; dsDNA, one strand shown. The method, boiled down: as §1

In another assay the target is T7, FEV (Homo sapiens, UniProt Q99581 1-238).
T7 sequence: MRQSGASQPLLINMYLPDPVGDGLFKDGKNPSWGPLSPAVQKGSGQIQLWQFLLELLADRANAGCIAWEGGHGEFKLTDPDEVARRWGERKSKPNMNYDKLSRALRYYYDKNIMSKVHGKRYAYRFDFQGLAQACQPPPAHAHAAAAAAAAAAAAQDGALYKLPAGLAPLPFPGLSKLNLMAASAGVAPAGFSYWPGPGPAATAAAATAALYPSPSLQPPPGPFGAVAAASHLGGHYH
To be noted: protein: recombinant; tags: N-terminal GST; dsDNA, one strand shown. The gist of the method: as §1

Another assay concerns the target ETV5 (Homo sapiens, UniProt P41161 1-510). As to conditions: protein: recombinant; tags: N-terminal GST; dsDNA, one strand shown. The method, boiled down:
as §1

For another assay, the target named is HSF1 (Homo sapiens, UniProt Q00613 1-529). To be noted: protein: recombinant; tags: N-terminal GST; chain copies: 3; dsDNA, one strand shown. The method, boiled down:
as §1

The target in the next assay is T8, SPIC (Homo sapiens, UniProt Q8N5J4 1-248).
T8 sequence: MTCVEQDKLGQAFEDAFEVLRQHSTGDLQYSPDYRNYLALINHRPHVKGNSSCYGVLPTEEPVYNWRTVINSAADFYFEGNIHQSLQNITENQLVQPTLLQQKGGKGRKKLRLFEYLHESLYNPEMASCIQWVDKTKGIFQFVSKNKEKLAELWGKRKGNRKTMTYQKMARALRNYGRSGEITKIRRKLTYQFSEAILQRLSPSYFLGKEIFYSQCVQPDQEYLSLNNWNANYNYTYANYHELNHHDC
As to conditions: protein: recombinant; tags: N-terminal GST; dsDNA, one strand shown. The method, boiled down: as §1

For another assay, the target named is ELF4 (Homo sapiens, UniProt Q99607 1-663). To be noted: protein: recombinant; tags: N-terminal GST; dsDNA, one strand shown. The gist of the method:
as §1

Another assay deals with T9, ELK4 (Homo sapiens, UniProt P28324-2 1-405).
T9 sequence: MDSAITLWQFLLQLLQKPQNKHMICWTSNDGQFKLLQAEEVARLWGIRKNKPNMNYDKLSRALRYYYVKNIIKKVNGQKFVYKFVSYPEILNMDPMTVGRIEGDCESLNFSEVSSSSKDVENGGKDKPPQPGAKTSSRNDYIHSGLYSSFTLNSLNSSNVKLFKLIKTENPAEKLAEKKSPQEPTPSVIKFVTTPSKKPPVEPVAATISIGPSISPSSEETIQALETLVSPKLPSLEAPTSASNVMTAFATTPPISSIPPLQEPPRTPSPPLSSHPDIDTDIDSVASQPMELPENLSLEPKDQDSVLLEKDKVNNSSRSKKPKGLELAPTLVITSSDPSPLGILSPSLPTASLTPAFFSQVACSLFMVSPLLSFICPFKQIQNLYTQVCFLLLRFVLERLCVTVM
As to conditions: protein: recombinant; tags: N-terminal GST; dsDNA, one strand shown. The method, boiled down: as §1

A further assay concerns the target T10, ETV2 (Homo sapiens, UniProt O00321 1-342).
T10 sequence: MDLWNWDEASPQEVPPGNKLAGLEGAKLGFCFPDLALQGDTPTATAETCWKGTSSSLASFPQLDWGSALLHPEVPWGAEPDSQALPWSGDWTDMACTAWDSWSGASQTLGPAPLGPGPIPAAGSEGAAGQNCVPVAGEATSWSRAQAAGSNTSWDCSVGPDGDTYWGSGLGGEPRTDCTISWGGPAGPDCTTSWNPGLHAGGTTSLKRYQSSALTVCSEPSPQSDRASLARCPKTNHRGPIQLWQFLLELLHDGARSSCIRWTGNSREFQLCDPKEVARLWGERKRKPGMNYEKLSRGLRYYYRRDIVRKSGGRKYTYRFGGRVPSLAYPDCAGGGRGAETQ
As to conditions: protein: recombinant; tags: N-terminal GST; dsDNA, one strand shown. The method, boiled down:
as §1

For another assay, the target named is T11, ELF3 (Homo sapiens, UniProt P78545 1-371).
T11 sequence: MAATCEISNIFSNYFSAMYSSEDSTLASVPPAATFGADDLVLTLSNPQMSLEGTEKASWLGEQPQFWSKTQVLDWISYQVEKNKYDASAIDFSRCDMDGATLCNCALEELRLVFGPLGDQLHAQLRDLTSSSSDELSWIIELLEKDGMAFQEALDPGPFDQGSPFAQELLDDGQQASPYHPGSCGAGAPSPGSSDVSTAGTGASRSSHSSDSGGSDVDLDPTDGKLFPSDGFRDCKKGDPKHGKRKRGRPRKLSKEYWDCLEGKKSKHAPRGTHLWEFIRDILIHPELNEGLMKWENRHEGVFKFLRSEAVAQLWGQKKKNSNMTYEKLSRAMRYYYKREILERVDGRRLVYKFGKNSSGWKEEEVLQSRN
As to conditions: protein: recombinant; tags: N-terminal GST; dsDNA, one strand shown. The gist of the method:
as §1

A further assay deals with CRX (Homo sapiens, UniProt O43186 1-299). As to conditions: protein: recombinant; tags: N-terminal GST; dsDNA, one strand shown. The method, boiled down: as §1
CRX, sequence (O43186 whole entry): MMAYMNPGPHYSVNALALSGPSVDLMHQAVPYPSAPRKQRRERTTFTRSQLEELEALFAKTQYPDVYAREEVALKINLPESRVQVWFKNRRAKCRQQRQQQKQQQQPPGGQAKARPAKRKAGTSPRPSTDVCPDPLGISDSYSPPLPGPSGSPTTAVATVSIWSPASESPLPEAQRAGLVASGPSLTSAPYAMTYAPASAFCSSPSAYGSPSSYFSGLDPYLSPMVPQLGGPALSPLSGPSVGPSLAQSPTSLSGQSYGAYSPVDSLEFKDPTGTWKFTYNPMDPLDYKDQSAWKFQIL
For another assay, the target named is ETV1 (Homo sapiens, UniProt P50549 1-477). As to conditions: protein: recombinant; tags: N-terminal GST; dsDNA, one strand shown. The gist of the method: as §1
ETV1, sequence (P50549 whole entry): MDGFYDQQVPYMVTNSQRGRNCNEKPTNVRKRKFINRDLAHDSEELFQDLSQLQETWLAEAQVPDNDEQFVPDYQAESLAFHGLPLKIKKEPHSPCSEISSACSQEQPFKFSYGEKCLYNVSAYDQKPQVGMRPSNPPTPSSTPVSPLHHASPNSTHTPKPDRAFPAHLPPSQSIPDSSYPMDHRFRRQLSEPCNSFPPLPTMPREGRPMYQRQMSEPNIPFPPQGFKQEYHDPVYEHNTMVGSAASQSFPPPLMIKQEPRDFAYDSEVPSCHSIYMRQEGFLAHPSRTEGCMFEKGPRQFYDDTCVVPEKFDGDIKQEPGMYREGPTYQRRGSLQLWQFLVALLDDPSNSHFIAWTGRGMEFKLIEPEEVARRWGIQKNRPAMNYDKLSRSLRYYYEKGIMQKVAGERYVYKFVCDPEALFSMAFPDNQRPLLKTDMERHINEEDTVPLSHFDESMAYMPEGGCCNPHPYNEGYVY

Drawing on PMC7862700, “An all-to-all approach to the identification of sequence-specific readers for epigenetic DNA modifications on cytosine”, this text covers binding signal for one sequence.

ETV5, sequence (P41161 whole entry): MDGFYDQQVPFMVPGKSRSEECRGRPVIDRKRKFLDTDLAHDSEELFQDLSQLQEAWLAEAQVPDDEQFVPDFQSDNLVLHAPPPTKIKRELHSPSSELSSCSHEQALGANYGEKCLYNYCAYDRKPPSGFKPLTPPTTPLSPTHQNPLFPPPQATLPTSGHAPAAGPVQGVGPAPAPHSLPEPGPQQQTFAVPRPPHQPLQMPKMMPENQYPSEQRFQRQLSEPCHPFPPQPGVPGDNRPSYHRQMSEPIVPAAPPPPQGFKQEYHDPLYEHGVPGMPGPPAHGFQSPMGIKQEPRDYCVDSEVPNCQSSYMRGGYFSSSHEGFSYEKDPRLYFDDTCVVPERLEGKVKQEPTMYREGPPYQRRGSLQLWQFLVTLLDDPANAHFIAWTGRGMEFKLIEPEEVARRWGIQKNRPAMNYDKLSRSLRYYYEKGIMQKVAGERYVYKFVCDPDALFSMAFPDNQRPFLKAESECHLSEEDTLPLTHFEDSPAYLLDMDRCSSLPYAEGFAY
HSF1, sequence (Q00613 whole entry): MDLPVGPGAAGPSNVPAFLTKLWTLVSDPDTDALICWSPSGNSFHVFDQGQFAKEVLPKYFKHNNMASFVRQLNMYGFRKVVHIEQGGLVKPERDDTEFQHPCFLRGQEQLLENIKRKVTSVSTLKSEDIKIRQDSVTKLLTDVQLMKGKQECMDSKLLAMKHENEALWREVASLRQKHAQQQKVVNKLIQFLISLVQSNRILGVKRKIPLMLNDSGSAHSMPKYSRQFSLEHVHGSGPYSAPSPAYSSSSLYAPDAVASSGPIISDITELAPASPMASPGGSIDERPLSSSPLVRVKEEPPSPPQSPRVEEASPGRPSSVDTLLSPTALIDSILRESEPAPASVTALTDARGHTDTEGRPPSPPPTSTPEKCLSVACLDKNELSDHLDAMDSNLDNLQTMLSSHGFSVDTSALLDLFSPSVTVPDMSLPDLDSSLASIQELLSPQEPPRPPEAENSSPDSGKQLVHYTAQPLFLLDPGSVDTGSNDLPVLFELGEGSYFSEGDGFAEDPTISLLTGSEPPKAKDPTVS
ELF1, sequence (P32519 whole entry): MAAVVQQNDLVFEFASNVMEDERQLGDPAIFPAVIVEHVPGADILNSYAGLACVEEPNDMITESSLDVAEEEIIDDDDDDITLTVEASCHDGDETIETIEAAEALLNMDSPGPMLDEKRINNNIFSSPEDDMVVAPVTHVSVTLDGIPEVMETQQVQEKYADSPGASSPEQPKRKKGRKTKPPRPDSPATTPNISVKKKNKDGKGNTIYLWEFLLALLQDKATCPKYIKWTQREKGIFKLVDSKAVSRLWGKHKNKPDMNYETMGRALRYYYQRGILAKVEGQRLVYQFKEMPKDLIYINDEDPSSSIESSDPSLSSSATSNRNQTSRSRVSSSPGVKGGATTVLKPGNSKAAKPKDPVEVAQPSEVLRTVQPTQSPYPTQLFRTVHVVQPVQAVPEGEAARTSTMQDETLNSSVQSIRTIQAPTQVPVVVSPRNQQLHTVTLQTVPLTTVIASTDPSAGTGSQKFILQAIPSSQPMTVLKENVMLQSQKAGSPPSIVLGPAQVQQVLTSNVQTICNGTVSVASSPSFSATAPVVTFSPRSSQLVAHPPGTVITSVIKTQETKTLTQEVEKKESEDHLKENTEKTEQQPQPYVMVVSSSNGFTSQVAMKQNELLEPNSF
ELF4, sequence (Q99607 whole entry): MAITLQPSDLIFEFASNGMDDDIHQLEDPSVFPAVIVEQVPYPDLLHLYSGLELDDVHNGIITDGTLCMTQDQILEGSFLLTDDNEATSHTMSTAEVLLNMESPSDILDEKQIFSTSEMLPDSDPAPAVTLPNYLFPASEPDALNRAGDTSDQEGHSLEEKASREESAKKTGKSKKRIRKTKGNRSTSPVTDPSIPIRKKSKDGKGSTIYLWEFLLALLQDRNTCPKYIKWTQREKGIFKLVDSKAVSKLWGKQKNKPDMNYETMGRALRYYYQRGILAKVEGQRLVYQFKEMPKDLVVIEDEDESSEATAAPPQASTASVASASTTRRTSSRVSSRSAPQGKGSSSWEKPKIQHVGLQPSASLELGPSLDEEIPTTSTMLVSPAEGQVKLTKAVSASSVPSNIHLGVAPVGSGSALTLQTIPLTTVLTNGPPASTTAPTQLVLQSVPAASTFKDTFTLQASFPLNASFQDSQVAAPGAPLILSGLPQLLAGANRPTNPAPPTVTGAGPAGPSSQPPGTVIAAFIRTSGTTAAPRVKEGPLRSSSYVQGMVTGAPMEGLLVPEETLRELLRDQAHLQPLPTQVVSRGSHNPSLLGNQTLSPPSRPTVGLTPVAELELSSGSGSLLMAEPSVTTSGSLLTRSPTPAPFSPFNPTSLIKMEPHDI

As for TATGCG, the binding signal with FLI1 was 1.5 fold enrichment (6-mer frequency, TF over GST control); in the assay with ELK1 it was 1.42 fold enrichment (6-mer frequency, TF over GST control); with GABPA, 1.35 fold enrichment (6-mer frequency, TF over GST control); with ERG, 1.31 fold enrichment (6-mer frequency, TF over GST control); with ELF1, 1.31 fold enrichment (6-mer frequency, TF over GST control); in the assay with EHF, 1.37 fold enrichment (6-mer frequency, TF over GST control). The binding signal was 1.32 fold enrichment (6-mer frequency, TF over GST control) in the assay with SPI1; 1.29 fold enrichment (6-mer frequency, TF over GST control) in the assay with SPIB; 1.39 fold enrichment (6-mer frequency, TF over GST control) in the assay with ELK3; 1.26 fold enrichment (6-mer frequency, TF over GST control) with FEV; 1.29 fold enrichment (6-mer frequency, TF over GST control) with ETV5; 1.23 fold enrichment (6-mer frequency, TF over GST control) with HSF1. In addition, the binding signal with SPIC was 1.63 fold enrichment (6-mer frequency, TF over GST control); with ELF4 it was 1.35 fold enrichment (6-mer frequency, TF over GST control); with ELK4 it was 1.44 fold enrichment (6-mer frequency, TF over GST control); with ETV2 it was 1.45 fold enrichment (6-mer frequency, TF over GST control); in the assay with ELF3, 1.19 fold enrichment (6-mer frequency, TF over GST control); with CRX it was 1.4 fold enrichment (6-mer frequency, TF over GST control). The binding signal with ETV1 was 1.35 fold enrichment (6-mer frequency, TF over GST control).
